Yp Topo-I inh – Yersinia pestis topoisomerase I inhibitors, primary screen, biochemical, cleavage product accumulation, plate reader, single point. DNA topoisomerase I (Yersinia pestis CO92). actives 0.064% (n = 360,000). Y. pestis Topo-I cleavage product accumulation. activity, % at 10 µM; in the data active = activity above about 50%, passing the limit was not always enough
PrP 5UTR inh – inhibition of PrP 5' UTR reporter expression | cell-based PrP 5' UTR mRNA reporter, plate reader | inhibition, % (no concentration beside the values) | actives 0.35% (n = 340,000); in the data active = inhibition above about 52%; note: 0 = median of the neutral control wells
TcdB inh – TcdB glycohydrolase inhibitors, primary screen, biochemical, single point, plate reader | actives 0.24% (n = 350,000) | inhibition, % at 9.99 µM | TcdB glycohydrolase enzymatic assay; in the data active = inhibition above about 10%
Target sequence (P18177 whole entry, looked up): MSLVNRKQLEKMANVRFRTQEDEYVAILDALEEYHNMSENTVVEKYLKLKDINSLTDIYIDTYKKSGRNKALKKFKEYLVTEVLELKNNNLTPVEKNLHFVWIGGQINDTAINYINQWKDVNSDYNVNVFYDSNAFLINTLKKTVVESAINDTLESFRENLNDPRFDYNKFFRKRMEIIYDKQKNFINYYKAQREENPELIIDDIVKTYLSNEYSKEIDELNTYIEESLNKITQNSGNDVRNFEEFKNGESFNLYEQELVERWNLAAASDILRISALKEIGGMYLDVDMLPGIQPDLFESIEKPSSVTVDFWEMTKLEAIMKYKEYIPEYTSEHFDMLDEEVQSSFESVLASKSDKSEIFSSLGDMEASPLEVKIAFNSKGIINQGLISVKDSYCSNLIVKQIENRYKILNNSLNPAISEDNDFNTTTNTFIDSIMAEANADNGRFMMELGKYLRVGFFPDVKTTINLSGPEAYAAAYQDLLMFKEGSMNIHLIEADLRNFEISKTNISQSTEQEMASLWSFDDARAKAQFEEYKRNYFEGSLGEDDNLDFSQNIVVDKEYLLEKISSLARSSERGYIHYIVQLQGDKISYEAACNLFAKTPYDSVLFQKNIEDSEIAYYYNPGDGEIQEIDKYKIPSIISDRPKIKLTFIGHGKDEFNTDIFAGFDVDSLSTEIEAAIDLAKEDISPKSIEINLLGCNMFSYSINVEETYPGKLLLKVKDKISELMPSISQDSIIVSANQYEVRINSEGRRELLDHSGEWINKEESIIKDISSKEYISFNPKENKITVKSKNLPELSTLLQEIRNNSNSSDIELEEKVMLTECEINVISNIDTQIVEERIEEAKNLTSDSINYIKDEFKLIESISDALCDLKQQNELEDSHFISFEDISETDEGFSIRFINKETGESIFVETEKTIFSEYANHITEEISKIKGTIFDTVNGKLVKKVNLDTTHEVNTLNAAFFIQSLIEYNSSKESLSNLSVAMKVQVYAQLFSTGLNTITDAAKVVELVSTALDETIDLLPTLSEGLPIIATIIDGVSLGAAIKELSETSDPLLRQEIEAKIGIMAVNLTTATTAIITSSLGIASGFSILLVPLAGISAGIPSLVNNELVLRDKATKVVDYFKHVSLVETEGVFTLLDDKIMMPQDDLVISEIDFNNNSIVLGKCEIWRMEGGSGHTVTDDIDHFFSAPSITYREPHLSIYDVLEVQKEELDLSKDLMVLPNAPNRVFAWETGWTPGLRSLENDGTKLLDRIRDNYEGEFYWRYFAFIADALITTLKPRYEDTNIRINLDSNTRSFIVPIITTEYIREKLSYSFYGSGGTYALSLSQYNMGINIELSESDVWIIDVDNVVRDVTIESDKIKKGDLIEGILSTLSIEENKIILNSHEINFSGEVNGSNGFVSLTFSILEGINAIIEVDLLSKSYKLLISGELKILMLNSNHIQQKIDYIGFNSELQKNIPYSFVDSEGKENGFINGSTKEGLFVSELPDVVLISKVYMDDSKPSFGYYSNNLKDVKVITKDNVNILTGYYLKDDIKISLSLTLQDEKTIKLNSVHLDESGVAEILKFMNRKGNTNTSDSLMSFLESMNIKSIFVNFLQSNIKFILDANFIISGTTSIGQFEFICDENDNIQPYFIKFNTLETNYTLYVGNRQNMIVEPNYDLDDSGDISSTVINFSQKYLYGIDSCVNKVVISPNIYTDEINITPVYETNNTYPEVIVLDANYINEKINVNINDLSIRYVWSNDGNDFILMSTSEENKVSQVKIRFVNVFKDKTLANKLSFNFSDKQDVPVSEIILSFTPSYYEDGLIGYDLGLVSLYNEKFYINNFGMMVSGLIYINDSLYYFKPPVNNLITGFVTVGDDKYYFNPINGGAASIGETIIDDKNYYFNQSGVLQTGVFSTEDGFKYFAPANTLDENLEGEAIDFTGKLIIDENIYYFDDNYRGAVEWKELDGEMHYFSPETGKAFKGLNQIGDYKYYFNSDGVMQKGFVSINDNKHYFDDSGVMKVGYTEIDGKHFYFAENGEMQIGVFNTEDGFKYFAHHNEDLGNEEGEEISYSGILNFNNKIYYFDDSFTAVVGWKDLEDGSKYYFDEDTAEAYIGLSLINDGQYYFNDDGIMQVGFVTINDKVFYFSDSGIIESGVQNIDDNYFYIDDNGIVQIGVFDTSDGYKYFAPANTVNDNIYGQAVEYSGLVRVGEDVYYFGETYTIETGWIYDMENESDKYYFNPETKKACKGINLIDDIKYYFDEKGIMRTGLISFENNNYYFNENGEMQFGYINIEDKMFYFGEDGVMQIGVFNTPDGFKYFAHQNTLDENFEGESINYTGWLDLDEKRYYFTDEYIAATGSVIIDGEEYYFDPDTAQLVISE
Mtb BioA inh – M. tuberculosis BioA enzyme inhibitors, primary screen, biochemical, plate reader, single point, HTS; actives 0.096% (n = 360,000); AID 602481, 2012; inhibition, % at 9.99 µM; purified M. tuberculosis BioA enzyme; 7,8-diaminopelargonic acid synthase BioA (Mycobacterium tuberculosis); in the data active = inhibition above about 40%
Starred values were filed as active, the others as inactive. Sampled rows, rich in hits. Any-hit rate of the full collection: about 0.53%.

`COc1cc(/C=N/NC2=NCCCCC2)ccc1O` gave Yp Topo-I inh -7.0, PrP 5UTR inh -17.7, TcdB inh 14.2* and Mtb BioA inh -1.3.
COC(=O)C[C@H]1CC[C@H](NS(=O)(=O)c2ccc(OC)cc2)[C@@H](CO)O1 was read as TcdB inh 0.5 and Mtb BioA inh -0.7.
For CC1CCN(CCCn2c(=S)[nH]c3c(sc4ccccc43)c2=O)CC1 the results were Yp Topo-I inh 0.4, PrP 5UTR inh -30.7, TcdB inh 11.5* and Mtb BioA inh 1.6.
Screening COc1cccc(NC(=O)N[C@@H]2C=C[C@@H](CC(=O)N3CCN(C)CC3)O[C@@H]2CO)c1 returned TcdB inh 0.1.
`CSc1ccccc1OCc1cc(C(=O)NCCCc2ccccc2)no1` gave Yp Topo-I inh 57.9*, PrP 5UTR inh -1.4, TcdB inh 2.0 and Mtb BioA inh -0.7.
Screening COC(=O)c1ccc2nc(NC(=O)C(C)(C)C)sc2c1 returned Yp Topo-I inh -3.0, PrP 5UTR inh 35.4 and TcdB inh 1.2.
For COC(=O)c1ccc2nc(Nc3nc4ccc(F)cc4s3)sc2c1 the results were Yp Topo-I inh 2.6, PrP 5UTR inh 81.1*, TcdB inh 0.5 and Mtb BioA inh -1.6.
Screening CCOC(=O)N1CCN=C1SCc1ccc(Cl)c(Cl)c1 returned Yp Topo-I inh 1.3, PrP 5UTR inh -7.4, TcdB inh 11.9* and Mtb BioA inh 0.3.
COc1ccccc1CNC(=O)CN(c1ccc(C)cc1)S(=O)(=O)c1c(C)n[nH]c1C was read as Yp Topo-I inh 6.3, PrP 5UTR inh -9.2, TcdB inh 30.7* and Mtb BioA inh 3.0.
`CCCCn1nnnc1SCC(=O)c1ccc(C)c(C)c1` gave Yp Topo-I inh 52.1*, PrP 5UTR inh -8.1 and Mtb BioA inh 0.3.
C=CCOc1ccc(/C=C/C(=O)OCC(=O)NCCCc2ccccc2)cc1 was read as Yp Topo-I inh 52.6*, PrP 5UTR inh 2.8, TcdB inh 0.6 and Mtb BioA inh -0.8.
For CC(=O)Nc1cccc(NC(=O)c2ccc(Br)cc2)c1 the results were Yp Topo-I inh -1.9, PrP 5UTR inh -47.8, TcdB inh 10.3* and Mtb BioA inh 7.2.
CCOc1ccc(/C=N/n2nnnc2N)cc1O was read as Yp Topo-I inh 0.8, PrP 5UTR inh -0.4, TcdB inh 19.0* and Mtb BioA inh 0.9.
For Cc1ccc(/C=N/NC(=O)c2cccc(S(=O)(=O)Nc3ccccc3Cl)c2)o1 the results were Yp Topo-I inh 4.9, PrP 5UTR inh -20.4, TcdB inh 12.2* and Mtb BioA inh -0.5.
For CCCNC(=O)C[C@@H]1CC[C@H]2[C@H](COc3ccc(NC(=O)C4CCCC4)cc3C(=O)N2C)O1 the results were TcdB inh 0.2 and Mtb BioA inh 1.4.
Screening CCOC(=O)c1sc2nc(OCCN3CCOCC3)cc(C)c2c1N returned TcdB inh 11.9*.
Screening COc1ccc(/C=C/C(=O)OCC(=O)NCCCc2ccccc2)cc1OC returned Yp Topo-I inh 8.7, PrP 5UTR inh -2.4, TcdB inh 0.6 and Mtb BioA inh -0.2.
Screening O=C(Nc1ccc(N2CCCCCC2)cc1)c1ccccc1Cl returned Yp Topo-I inh -10.6, PrP 5UTR inh -44.1, TcdB inh -22.3 and Mtb BioA inh -1.2.
Screening CCN1CCN(S(=O)(=O)c2ccc3[nH]c(=O)oc3c2)CC1 returned Yp Topo-I inh -3.2, PrP 5UTR inh -13.3, TcdB inh 19.3* and Mtb BioA inh 1.3.
For O=C(CNS(=O)(=O)c1ccccc1)N/N=C/c1ccc(O)cc1 the results were Yp Topo-I inh -7.3, PrP 5UTR inh -13.1 and TcdB inh 13.8*.
For CC(C)c1ccc(NC(=O)C2Cc3c(-c4ccc5c(c4)OCO5)ccnc3O2)cc1 (configuration not stated) the results were Yp Topo-I inh 60.3*, TcdB inh 0.7 and Mtb BioA inh -0.1.
Screening O=C(CSc1cccc2cccnc12)N/N=C/c1ccc(O)cc1 returned Yp Topo-I inh -4.8, TcdB inh 19.9* and Mtb BioA inh 1.1.
Cc1cc(C)c(S(=O)(=O)N2CCCCC2C(=O)O)c(C)c1 (configuration not stated) was read as Yp Topo-I inh 1.0, PrP 5UTR inh -36.3 and TcdB inh 12.9*.
CCc1ccccc1NC(=S)N(Cc1ccc(C(=O)O)cc1)Cc1ccc(OC)c(OC)c1 was read as Yp Topo-I inh 7.4, PrP 5UTR inh -8.7, TcdB inh 13.2* and Mtb BioA inh 0.3.
For COc1ccc(C2=Nn3c(nnc3-c3ccccn3)SC2)cc1OC the results were Yp Topo-I inh -0.4, PrP 5UTR inh 16.8 and Mtb BioA inh 4.2.
For C[C@H]1CN([C@@H](C)CO)C(=O)Cc2cc(NC(=O)Cc3ccccc3)ccc2O[C@H]1CN(C)Cc1ccc2c(c1)OCO2 the results were TcdB inh -2.1 and Mtb BioA inh -1.8.
COc1ccc2nc(NNC(=O)C3COc4ccccc4O3)sc2c1 (configuration not stated) was read as Yp Topo-I inh 1.5, PrP 5UTR inh -2.0, TcdB inh 39.4* and Mtb BioA inh 0.2.
O=C1c2oc3ccc(Cl)cc3c(=O)c2C(c2ccco2)N1CCN1CCOCC1 (configuration not stated) was read as Yp Topo-I inh 13.4, PrP 5UTR inh -9.4, TcdB inh -9.5 and Mtb BioA inh 23.6.
C[C@@H]1CN([C@H](C)CO)S(=O)(=O)c2ccc(Br)cc2O[C@H]1CN(C)Cc1ccccc1 was read as TcdB inh 0.5 and Mtb BioA inh -1.2.
`COc1cc2c(cc1OC)C1=NC(=O)CN1C(SCc1ccc(C)cc1)=N2` gave Yp Topo-I inh 82.1* and PrP 5UTR inh -8.9.
CCCNC(=O)C1(C)CCCN(C(=O)c2ccccc2OC(F)(F)F)C1 (configuration not stated) was read as Yp Topo-I inh -2.0, TcdB inh 12.0* and Mtb BioA inh -0.4.
`CCC(=O)N1C[C@H](C)[C@@H](OC)CN(C)C(=O)c2cc(NC(=O)NC(C)C)ccc2OC[C@H]1C` gave TcdB inh -0.9 and Mtb BioA inh -1.8.
`O=C(O)c1ccc(-c2nnc(-c3ccccc3)o2)cc1` gave Yp Topo-I inh 3.5, PrP 5UTR inh -35.0, TcdB inh 13.4* and Mtb BioA inh -1.1.
`CCCCNC(=O)C1CCN(S(=O)(=O)N2CCOCC2)CC1` gave Yp Topo-I inh 7.5, PrP 5UTR inh -40.3, TcdB inh 10.3* and Mtb BioA inh 0.4.
C[C@H]1CN([C@@H](C)CO)S(=O)(=O)c2ccc(C#CC3(O)CCCC3)cc2O[C@H]1CN(C)C(=O)Cc1ccccc1 was read as TcdB inh -0.2 and Mtb BioA inh 1.9.
Screening O=C(NC(=S)Nn1cnnc1)c1ccc(F)cc1Cl returned Yp Topo-I inh -3.9, PrP 5UTR inh -21.3, TcdB inh 1.2 and Mtb BioA inh -0.6.
CC1C=NC(S(=O)(=O)N2CC[C@@H]3[C@@H](CO)N(C)c4ccc(-c5cccc(F)c5)cc4[C@@H]32)=N1 (some centres not stated) was read as TcdB inh 1.1.

Screening results from PubChem.
